# High-throughput results from PubChem BioAssay.
# Only some compounds are listed: those with a hit (about 0.95% of all), similar ones and a draw of the others.
# A488 autofl: qHTS Assay for Spectroscopic Profiling in A488 Spectral Region | max dye equivalency, M | AID 591, 2007 | 0.1% of 59,000 active | compound autofluorescence, A488 spectral region, dye equivalency; Compound Type: qHTS ECL - MLSMR
#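 Read-out: relative fluorescence at 480/540 nm, expressed as Alexa 488 dye-equivalent concentration from a six-point A488 standard included per plate. Conditions: 100 mM Tris, pH 8.0; 15 min incubation, room temperature.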
# A647 autofl: qHTS Assay for Spectroscopic Profiling in A647 Spectral Region; Compound fluorescence, A647 channel (570/671 nm), Tris buffer; max dye-equivalent concentration, M; 59,000 tested, under 10 active;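 note: values scaled relative to a standard on each plate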
#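 Fluorescence read (570 nm ex, 671 nm em) after 15 min RT incubation of compounds in 100 mM Tris buffer, pH 8.0; values expressed as dye-equivalent concentration against a six-point A647 standard series on each plate.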
# Resorufin fluor: qHTS Assay for Spectroscopic Profiling in Resorufin Spectral Region; Compound fluorescence, resorufin region 547/598 nm, buffer; stronger effect = higher value; max dye-equivalent concentration, M; 0.04% of 59,000 active; AID 588, 2007
#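 Compounds in 100 mM Tris buffer, pH 8.0, incubated 15 min at room temperature, then read with 547 nm excitation and 598 nm emission filters. Fluorescence was converted to dye-equivalent concentration using an on-plate six-point resorufin standard curve.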
# Rhodamine fluor: qHTS Assay for Spectroscopic Profiling in Rhodamine Spectral Region; Rhodamine-region fluorescence, 547/598 nm, Tris buffer; stronger effect = higher value; max dye-equivalent concentration, M; 0.05% of 59,000 active; in the data active = max dye-equivalent concentration above about 11 nM; inconclusive = between about 1.1 nM and that limit
#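 Steps: pin-transfer compounds into pH 8.0 Tris (100 mM), hold 15 min at room temperature, image with a 547/598 nm filter pair, and convert intensities to rhodamine-equivalent concentration using a six-point on-plate rhodamine series.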
# Fluorescein autfl: qHTS Assay for Spectroscopic Profiling in Fluorescein Spectral Region; Compound autofluorescence, 480/540 nm, fluorescein-equivalent; stronger effect = higher value; max fluorescein-equivalent concentration, M; 0.91% of 59,000 active; in the data active = max fluorescein-equivalent concentration above about 10 nM; inconclusive = between about 1.1 nM and that limit
#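 In this qHTS profile, compound fluorescence was measured with a 480 nm/540 nm filter pair following a 15-min room-temperature incubation in 100 mM Tris (pH 8.0). A six-point fluorescein series on each plate served for normalization.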
# Texas Red fluor: qHTS Assay for Spectroscopic Profiling in Texas Red Spectral Region; Compound fluorescence, Texas Red channel, 547/618 nm; stronger effect = higher value; max dye-equivalent concentration, M; 0.06% of 59,000 active; in the data active = max dye-equivalent concentration above about 10 nM; inconclusive = between about 1.1 nM and that limit
#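 Compound fluorescence was read after 15 min at room temperature in 100 mM Tris, pH 8.0, using 547 nm excitation and 618 nm emission across a concentration series. It was expressed as Texas Red dye-equivalent concentration from an on-plate standard curve.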
# The depositor's hits bear a star; i = inactive; ? = inconclusive; ! = not active in a repeat. Unless noted, the rule behind the calls is not given here.
SMILES,A488 autofl,A647 autofl,Resorufin fluor,Rhodamine fluor,Fluorescein autfl,Texas Red fluor
CN1[C@@H]2CC[C@H]1CC(OC(=O)[C@@H](CO)c1ccccc1)C2 (stereo partly specified),i,3.9e-09,i,i,3e-08M*!,?
O=C(/C=C\c1ccc(O)cc1)c1ccc(O)cc1O,?,2e-08,i,i,3.7e-08M*,?
COc1ccccc1/C=c1\sc2nc(-c3cccs3)nn2c1=O,i,1e-09,i,i,i,i
Clc1ccccc1-c1nc(NCc2cccs2)c2ccccc2n1,i,1e-09,i,i,i,i
Cc1ccc(C(C)C)c(OCC(O)CN2CCOCC2)c1 (stereo unspecified),i,2.4e-09,i,i,?,i
CN1CCc2c(sc3c2C(=O)NC(c2ccco2)N3)C1 (stereo unspecified),i,4.3e-08,i,i,1.3e-08M*,i
CCN(CC)c1ccc2cc(NC(=O)CCC(=O)O)c(=O)oc2c1,1.2e-08M*,1e-09,i,i,2.2e-07M*,i
CC[C@@]12CCCN3CCc4c(n(c5ccccc45)C(=O)C1)[C@H]32,i,1e-09,i,i,1.2e-08M*!,i
COc1cccc2c1C(=O)c1c(O)c3c(c(O)c1C2=O)C[C@](O)(C(=O)CO)C[C@H]3O[C@@H]1C[C@H](N)[C@H](O)[C@H](C)O1,1.3e-08M*,2.1e-08,7.2e-08M*,9.8e-08M*,3e-07M*,9.5e-08M*
CN1CCN(c2ncc3nc(CCc4ccccc4)c(=O)n(C4CC4)c3n2)CC1,i,1e-09,i,i,i,i
Cc1ccc(N2C(=O)[C@@H]3[C@H](C2=O)C2CCCN2[C@@H]3C(=O)c2ccccc2)cc1 (stereo partly specified),i,3.4e-08,i,i,?,i
C=C1CC[C@@H]2O[C@]2(C)CC[C@@H]2[C@H]1CC2(C)C,i,2.6e-09,i,i,i,i
N#CC1=C(N)SC(N)=C(C#N)C1c1ccoc1,i,2.2e-08,i,i,1.8e-08M*,i
Cc1cc(C)c(/C=C2/C(=O)Nc3ccccc32)[nH]1,i,6.6e-08,i,?,2.3e-08M*,i
CCOC(=O)COn1c(=O)c(-c2cccs2)[n+]([O-])c2ccccc21,i,2.9e-08,i,i,1.3e-08M*,i
O[C@@H]1CC[C@H]2Cc3ccccc3N=C21,i,4.4e-09,i,i,i,i
CC(c1ccccc1)C1C(C#N)=C(N)SC(N)=C1C#N (stereo unspecified),i,1e-09,i,i,i,i
Cc1cc(C)c(S(=O)(=O)N(CC(=O)N2CCOCC2)C2CCCCC2)c(C)c1,i,1e-09,i,i,i,i
CCOc1ccc(C2C=C(c3ccc(C)cc3)Nc3nnnn32)cc1 (stereo unspecified),i,1e-09,i,i,?,i
CC(=O)S[C@@H]1CC2=CC(=O)CC[C@@]2(C)[C@H]2CC[C@]3(C)[C@H](CC[C@@]34CCC(=O)O4)[C@H]12,i,1.5e-08,i,i,?,?
COc1cccc(Nc2ncc3nc(-c4cn(C)c5ccccc45)c(=O)n(C[C@H]4CCCO4)c3n2)c1,i,1e-09,i,i,1.6e-08M*,i
N#Cc1ccc(NC(=O)c2cc3cc4c5c(c3oc2=N)CCCN5CCC4)cc1,1.2e-08M*,3.9e-08,i,i,2.3e-07M*,i
CCNC(=O)[C@@H]1O[C@@H](n2cnc3c(NCc4ccccc4)ncnc32)[C@@H](O)[C@H]1O,i,4.6e-09,i,i,i,i
CC1(C)c2ccccc2N2CC(=O)NC21/C=C/c1ccco1 (stereo unspecified),i,1e-09,i,i,?,i
NC(=O)c1cc2ccc(O)cc2oc1=Nc1ccccc1,i,2.5e-08,i,i,?,i
NCCSS(=O)(=O)CCN,i,3.2e-08,i,i,?,i
